Test results published in PubChem BioAssay (EPA / NIEHS).
Records with an inconclusive call do not appear. Activity calls are given as the source filed them. Rule for the calls, unless noted: active = hit-call score of the fitted dose curve at least 0.9, where 1 is the maximum; inactive = score below 0.9.

Legend:
[1] = ATG_PBREM_CIS: Attagene CIS-FACTORIAL HepG2 Assay for human Phenobarbital-responsive Enhancer Module (PBREM) (AID 2282955); conditions: HepG2 PBREM cis-reporter, Attagene multiplexed transcription; actives raise or lower the signal
Method in brief: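 HepG2 cells transiently transfected with multiple cis-regulated reporter transcription units; endogenous factor activity at the PBREM element measured as reporter mRNA 24 h after dosing, via RT-PCR and capillary electrophoresis of fluorescent fragments; bidirectional fitting versus DMSO.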

[2] = molecular target: Paired box protein Pax-6 (Homo sapiens) (UniProt P26367); assay: ATG_Pax6_CIS: Attagene CIS-FACTORIAL HepG2 Assay for human Paired Box 6 (PAX6) (AID 2282956); conditions: HepG2 CIS-FACTORIAL PAX6 reporter transcription, RNA readout; actives raise or lower the signal
Paired box protein Pax-6 (Homo sapiens), sequence (P26367 whole entry, looked up): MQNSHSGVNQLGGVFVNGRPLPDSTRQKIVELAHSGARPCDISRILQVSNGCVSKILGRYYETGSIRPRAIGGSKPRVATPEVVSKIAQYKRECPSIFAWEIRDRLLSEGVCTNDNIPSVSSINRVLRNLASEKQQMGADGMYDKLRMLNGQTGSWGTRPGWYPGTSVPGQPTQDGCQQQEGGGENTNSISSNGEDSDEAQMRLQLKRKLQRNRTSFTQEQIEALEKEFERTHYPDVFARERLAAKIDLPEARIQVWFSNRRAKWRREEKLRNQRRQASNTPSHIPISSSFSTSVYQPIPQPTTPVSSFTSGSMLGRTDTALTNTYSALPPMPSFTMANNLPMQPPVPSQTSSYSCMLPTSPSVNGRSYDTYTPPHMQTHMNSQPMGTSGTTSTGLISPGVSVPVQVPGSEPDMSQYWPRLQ
Method in brief: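 Transient MRTU transfection of HepG2 → compound exposure 24 h → TriZol RNA, oligo(dT) RT → PCR, 6-FAM primer extension, HpaI cut → capillary electrophoresis; activity fitted both directions against DMSO.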

[3] = ATG_PXRE_CIS: Attagene CIS-FACTORIAL HepG2 Assay for human Pregnane X Receptor Element (PXRE) (AID 2282957); conditions: HepG2 Attagene CIS-FACTORIAL PXRE reporter, mRNA; actives raise or lower the signal
Method in brief: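 Transfect HepG2 with MRTUs (cis promoter elements); dose chemical, incubate 24 h; isolate RNA, RT with oligo(dT), PCR, 6-FAM label, HpaI cut, CE. Gain/loss fit vs DMSO.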

[4] = ATG_PPRE_CIS: Attagene CIS-FACTORIAL HepG2 Assay for human Peroxisome Proliferator-activated Response Element (PPRE) (AID 2282958); conditions: HepG2 PPRE cis-element reporter, Attagene transcription factor profiling; actives raise or lower the signal
Method in brief: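 HepG2 cells transiently transfected with multiplexed cis-element reporter units measure endogenous transcription factor activity. After 24 h compound exposure, reporter mRNA is quantified by RT-PCR, 6-FAM labeling, HpaI digestion and capillary electrophoresis; bidirectional fits are made against DMSO baseline.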

[5] = ATG_RORE_CIS: Attagene CIS-FACTORIAL HepG2 Assay for human RAR-related Orphan Receptor Element (RORE) (AID 2282959); conditions: HepG2 Attagene cis-factorial RORE reporter, mRNA; actives raise or lower the signal
Method in brief: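 HepG2 cells transiently transfected with multiple cis-element reporter transcription units, exposed to chemical for 24 h. Reporter mRNA quantified by RT-PCR, 6-FAM primer-extension labeling, HpaI digestion and capillary electrophoresis; bidirectional fit versus DMSO baseline.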

[6] = ATG_Sox_CIS: Attagene CIS-FACTORIAL HepG2 Assay for human SRY-box transcription factor (SOX) (AID 2282960); conditions: HepG2 Attagene cis-factorial SOX reporter, mRNA; actives raise or lower the signal
Method in brief: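 HepG2 cells transiently transfected with cis-element-driven multiple reporter transcription units, dosed 24 h; reporter mRNA measured by RT-PCR, FAM labelling, HpaI digestion and capillary electrophoresis. Bidirectional fit versus DMSO baseline.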

[7] = molecular target: Transcription factor Sp1 (Homo sapiens) (UniProt P08047); assay: ATG_Sp1_CIS: Attagene CIS-FACTORIAL HepG2 Assay for human Specificity Protein 1 (Sp1) (AID 2282961); conditions: HepG2 Sp1 cis-reporter transcription, actives raise or lower the signal
Transcription factor Sp1 (Homo sapiens), sequence (P08047 whole entry, looked up): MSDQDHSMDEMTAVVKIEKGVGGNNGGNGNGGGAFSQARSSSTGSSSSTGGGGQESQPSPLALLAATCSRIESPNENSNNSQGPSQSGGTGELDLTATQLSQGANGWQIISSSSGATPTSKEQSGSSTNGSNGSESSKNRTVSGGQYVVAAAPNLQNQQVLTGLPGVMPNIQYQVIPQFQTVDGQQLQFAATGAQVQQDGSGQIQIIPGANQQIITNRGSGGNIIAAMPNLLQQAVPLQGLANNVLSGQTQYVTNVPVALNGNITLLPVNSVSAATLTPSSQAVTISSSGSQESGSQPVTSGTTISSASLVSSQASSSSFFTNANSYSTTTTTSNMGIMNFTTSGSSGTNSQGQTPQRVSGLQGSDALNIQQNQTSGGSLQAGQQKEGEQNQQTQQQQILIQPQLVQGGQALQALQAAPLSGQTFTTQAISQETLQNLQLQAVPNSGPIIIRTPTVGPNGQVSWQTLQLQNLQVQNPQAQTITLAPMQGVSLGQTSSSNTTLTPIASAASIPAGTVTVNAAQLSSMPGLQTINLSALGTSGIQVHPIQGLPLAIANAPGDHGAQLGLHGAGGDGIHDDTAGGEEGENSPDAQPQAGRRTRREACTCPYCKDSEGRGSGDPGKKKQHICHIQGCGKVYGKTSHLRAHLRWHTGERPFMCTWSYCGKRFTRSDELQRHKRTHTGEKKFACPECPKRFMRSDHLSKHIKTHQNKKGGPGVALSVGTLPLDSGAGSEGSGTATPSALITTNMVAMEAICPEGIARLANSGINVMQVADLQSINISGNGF
Method in brief: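 HepG2 cells transiently transfected with multiple reporter transcription units driven by cis-regulatory elements; Sp1-responsive reporter mRNA measured 24 h after dosing by RT-PCR and capillary electrophoresis fluorescence, fitted bidirectionally against DMSO baseline.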

[8] = ATG_SREBP_CIS: Attagene CIS-FACTORIAL HepG2 Assay for human Sterol Regulatory Element Binding (SREBP) (AID 2282962); conditions: HepG2 Attagene cis-factorial SREBP reporter, mRNA; actives raise or lower the signal
Method in brief: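 Transfected HepG2 (cis-regulated reporter library, endogenous TFs) → compound 24 h → total RNA → oligo(dT) RT → reporter-specific PCR → FAM primer extension, HpaI cut → CE fluorescence. Fit bidirectional vs DMSO.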

[9] = molecular target: Signal transducer and activator of transcription 3 (Homo sapiens) (UniProt P40763); assay: ATG_STAT3_CIS: Attagene CIS-FACTORIAL HepG2 Assay for human Signal Transducer and Activator of Transcription 3 (STAT3) (AID 2282963); conditions: HepG2, Attagene cis-factorial STAT3 reporter transcription; actives raise or lower the signal
Signal transducer and activator of transcription 3 (Homo sapiens), sequence (P40763 whole entry, looked up): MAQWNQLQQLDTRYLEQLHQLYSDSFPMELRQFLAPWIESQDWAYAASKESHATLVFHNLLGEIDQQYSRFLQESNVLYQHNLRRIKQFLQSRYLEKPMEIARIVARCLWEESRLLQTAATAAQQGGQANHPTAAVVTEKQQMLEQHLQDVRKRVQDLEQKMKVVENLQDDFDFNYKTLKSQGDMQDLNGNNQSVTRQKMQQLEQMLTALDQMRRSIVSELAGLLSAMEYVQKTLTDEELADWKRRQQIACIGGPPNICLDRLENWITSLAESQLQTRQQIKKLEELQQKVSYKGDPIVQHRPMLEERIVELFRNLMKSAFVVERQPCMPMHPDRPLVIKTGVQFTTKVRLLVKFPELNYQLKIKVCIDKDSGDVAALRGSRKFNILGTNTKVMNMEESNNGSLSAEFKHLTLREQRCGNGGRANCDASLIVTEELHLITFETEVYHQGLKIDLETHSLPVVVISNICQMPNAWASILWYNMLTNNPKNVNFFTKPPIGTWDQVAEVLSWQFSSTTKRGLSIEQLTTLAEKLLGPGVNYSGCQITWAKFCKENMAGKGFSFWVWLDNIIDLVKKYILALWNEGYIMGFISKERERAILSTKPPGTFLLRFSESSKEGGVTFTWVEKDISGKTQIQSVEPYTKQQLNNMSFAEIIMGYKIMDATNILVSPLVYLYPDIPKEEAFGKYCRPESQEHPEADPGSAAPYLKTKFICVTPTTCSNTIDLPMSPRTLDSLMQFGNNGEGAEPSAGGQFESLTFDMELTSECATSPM
Method in brief: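 HepG2 cells transiently transfected with cis-element-driven multiple reporter transcription units; after 24 h chemical exposure, reporter mRNA measured by RT-PCR, 6-FAM primer-extension labelling, HpaI digestion and capillary electrophoresis. Bidirectional fitting versus DMSO baseline.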

[10] = ATG_TA_CIS: Attagene CIS-FACTORIAL HepG2 Assay for human TA Basal Promoter (AID 2282964); conditions: HepG2 Attagene CIS-factorial TA basal promoter reporter; actives raise or lower the signal
Method in brief: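 Read-out: fluorescent reporter-transcript fragments resolved by capillary electrophoresis after RT-PCR and HpaI digestion. Source: HepG2 cells carrying transiently transfected multi-reporter cis constructs, treated 24 h. Endpoint fitted bidirectionally relative to DMSO.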

[11] = ATG_TCF_b_cat_CIS: Attagene CIS-FACTORIAL HepG2 Assay for human T-Cell-Factor with beta-catenin (TCF/b-cat) (AID 2282965); conditions: HepG2 TCF/beta-catenin cis-reporter transcription, actives raise or lower the signal
Method in brief: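 Using capillary electrophoresis as the read-out, labelled reporter cDNA fragments from transiently transfected HepG2 were sized and quantified. Exposure lasted 24 hours; activity in either direction was referenced to DMSO.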

[12] = ATG_TAL_CIS: Attagene CIS-FACTORIAL HepG2 Assay for human TAL Basal Promoter (AID 2282966); conditions: HepG2 Attagene cis-factorial TAL promoter reporter; actives raise or lower the signal;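 note: background control endpoint measuring basal TAL promoter reporter mRNA not a specific factor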
Method in brief: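 Fluorescence of labelled reporter cDNA fragments, resolved by capillary electrophoresis, gave the readout. Human HepG2 liver cells carried transiently transfected cis-element reporter units and were treated for 24 hours; activity was fitted bidirectionally against DMSO.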

[13] = molecular target: X-box-binding protein 1 (Homo sapiens) (UniProt P17861); assay: ATG_Xbp1_CIS: Attagene CIS-FACTORIAL HepG2 Assay for human X-box Binding Protein 1 (XBP1) (AID 2282972); conditions: HepG2 XBP1 cis-element reporter, Attagene multiplex; actives raise or lower the signal
X-box-binding protein 1 (Homo sapiens), sequence (P17861 whole entry, looked up): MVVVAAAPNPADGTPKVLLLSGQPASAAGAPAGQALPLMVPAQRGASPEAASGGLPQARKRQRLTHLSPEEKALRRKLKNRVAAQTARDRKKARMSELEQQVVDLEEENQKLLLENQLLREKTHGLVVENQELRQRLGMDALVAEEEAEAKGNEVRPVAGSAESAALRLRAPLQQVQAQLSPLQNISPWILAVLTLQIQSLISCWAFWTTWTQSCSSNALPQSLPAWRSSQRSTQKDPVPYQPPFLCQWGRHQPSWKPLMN
Method in brief: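 HepG2, transient MRTU transfection (cis-promoter driven), 24 h compound exposure. Total RNA → oligo(dT) RT → PCR → 6-FAM labeling → HpaI cut → CE. Bidirectional fit vs DMSO.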

[14] = ATG_GAL4_TRANS: Attagene TRANS-FACTORIAL HepG2 Assay for GAL4 (Internal Marker) (AID 2282976; active = hit-call score of the fitted dose curve at least 0.9, where 1 is the maximum); conditions: HepG2 Attagene TRANS GAL4 internal marker reporter
Method in brief: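 First, HepG2 cells were transfected with reporter units under GAL4-UAS control. Next, they were treated with chemical for 24 h. Finally, RNA was reverse-transcribed, PCR-amplified, FAM-labelled and resolved by capillary electrophoresis, with induction scored against DMSO.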

[15] = ATG_TGFb_CIS: Attagene CIS-FACTORIAL HepG2 Assay for human Transforming Growth Factor (TGF) (AID 2282967); conditions: HepG2 Attagene CIS TGFb reporter, mRNA transcription; actives raise or lower the signal
Method in brief: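 Transient MRTU transfection of HepG2 (FuGene 6). Dose 24 h. TriZol RNA, oligo(dT) RT, PCR, 6-FAM primer extension, HpaI cut, CE. Bidirectional fit, DMSO = baseline.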

[16] = molecular target: Estrogen receptor (Homo sapiens) (UniProt P03372); assay: ATG_ERa_TRANS: Attagene TRANS-FACTORIAL HepG2 Assay for human Estrogen Receptor alpha (ERa) (AID 2282970; active = hit-call score of the fitted dose curve at least 0.9, where 1 is the maximum); conditions: HepG2 Attagene TRANS ERa GAL4 reporter, mRNA
Estrogen receptor (Homo sapiens), sequence (P03372 whole entry, looked up, the tested form may be a part): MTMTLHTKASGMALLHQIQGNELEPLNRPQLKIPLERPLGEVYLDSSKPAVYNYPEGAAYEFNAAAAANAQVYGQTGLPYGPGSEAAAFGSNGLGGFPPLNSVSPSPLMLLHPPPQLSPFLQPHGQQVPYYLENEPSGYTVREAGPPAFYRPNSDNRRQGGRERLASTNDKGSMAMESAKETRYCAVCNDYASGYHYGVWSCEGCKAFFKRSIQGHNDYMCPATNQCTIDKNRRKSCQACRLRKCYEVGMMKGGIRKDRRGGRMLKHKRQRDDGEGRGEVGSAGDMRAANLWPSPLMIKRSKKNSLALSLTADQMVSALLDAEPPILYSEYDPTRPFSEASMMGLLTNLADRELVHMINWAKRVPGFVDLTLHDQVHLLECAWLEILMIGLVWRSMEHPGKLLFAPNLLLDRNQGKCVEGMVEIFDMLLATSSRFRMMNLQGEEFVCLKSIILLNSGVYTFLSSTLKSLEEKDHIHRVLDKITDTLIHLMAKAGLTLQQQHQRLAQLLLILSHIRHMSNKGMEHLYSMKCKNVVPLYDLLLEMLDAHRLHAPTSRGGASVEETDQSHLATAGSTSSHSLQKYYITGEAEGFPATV
Method in brief: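 Human liver HepG2, transient transfection of multiple GAL4-UAS reporter units; TRANS format (exogenous NR-Gal4 chimera). 24 h dosing. Readout: reporter mRNA, RT-PCR, 6-FAM primer extension, HpaI digest, capillary electrophoresis. Positive direction vs DMSO.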

[17] = molecular target: Steroid hormone receptor ERR1 (Homo sapiens) (UniProt P11474); assay: ATG_ERRa_TRANS: Attagene TRANS-FACTORIAL HepG2 Assay for human Estrogen-Related Receptor alpha (ERRa) (AID 2282971; active = hit-call score of the fitted dose curve at least 0.9, where 1 is the maximum); conditions: HepG2 Attagene TRANS reporter, ERRa transactivation
Steroid hormone receptor ERR1 (Homo sapiens), sequence (P11474 whole entry, looked up, the tested form may be a part): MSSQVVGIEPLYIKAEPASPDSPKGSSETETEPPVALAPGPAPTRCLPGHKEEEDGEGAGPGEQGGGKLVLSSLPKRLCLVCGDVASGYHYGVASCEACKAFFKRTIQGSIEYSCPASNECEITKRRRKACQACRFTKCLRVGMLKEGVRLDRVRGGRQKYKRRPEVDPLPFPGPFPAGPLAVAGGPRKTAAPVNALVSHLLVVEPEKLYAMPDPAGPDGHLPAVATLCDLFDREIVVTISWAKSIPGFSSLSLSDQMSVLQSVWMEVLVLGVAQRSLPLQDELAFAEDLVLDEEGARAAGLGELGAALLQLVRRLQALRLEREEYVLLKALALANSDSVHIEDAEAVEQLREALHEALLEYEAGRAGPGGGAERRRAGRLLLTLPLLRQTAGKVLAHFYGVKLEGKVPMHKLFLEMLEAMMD
Method in brief: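 Reporter transcript induction was quantified by RT-PCR and capillary electrophoresis of FAM-labelled, HpaI-cut products after 24 h treatment of HepG2 cells carrying transiently transfected GAL4-UAS reporter units and an exogenous ERRa-Gal4 fusion; activity scored as increase over DMSO.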

[18] = molecular target: Nuclear receptor subfamily 1 group I member 3 (Homo sapiens) (UniProt Q14994); assay: ATG_CAR_TRANS: Attagene TRANS-FACTORIAL HepG2 Assay for human Constitutive Androstane Receptor (CAR) (AID 2282969; active = hit-call score of the fitted dose curve at least 0.9, where 1 is the maximum;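 note: activators raise reporter mRNA above DMSO so AC50 marks induction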); conditions: HepG2 Attagene TRANS-FACTORIAL CAR reporter
Nuclear receptor subfamily 1 group I member 3 (Homo sapiens), sequence (Q14994 whole entry, looked up, the tested form may be a part): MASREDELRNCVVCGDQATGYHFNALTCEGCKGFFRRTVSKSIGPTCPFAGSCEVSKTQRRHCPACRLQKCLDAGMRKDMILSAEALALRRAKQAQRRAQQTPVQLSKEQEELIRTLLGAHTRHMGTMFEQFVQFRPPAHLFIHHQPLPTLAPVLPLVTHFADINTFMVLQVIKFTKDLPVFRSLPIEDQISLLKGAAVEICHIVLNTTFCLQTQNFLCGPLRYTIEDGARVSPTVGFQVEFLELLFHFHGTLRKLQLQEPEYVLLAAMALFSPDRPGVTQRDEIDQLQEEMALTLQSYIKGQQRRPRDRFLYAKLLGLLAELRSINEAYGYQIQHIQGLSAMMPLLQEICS
Method in brief: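 HepG2 cells transiently transfected with multiplexed GAL4-UAS reporter units expressing chimeric NR-Gal4 proteins; compound exposure 24 h. Reporter mRNA measured by RT-PCR, 6-FAM labelling, HpaI digestion and capillary electrophoresis; gain-of-signal fitted against DMSO baseline.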

[19] = ATG_M_19_TRANS: Attagene TRANS-FACTORIAL HepG2 Assay for M19 Transcription Factor (Internal Marker) (AID 2282974; active = hit-call score of the fitted dose curve at least 0.9, where 1 is the maximum); conditions: HepG2 Attagene TRANS-FACTORIAL M19 internal marker reporter
Method in brief: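 HepG2 cells transiently transfected with multiple GAL4-UAS reporter transcription units were exposed to chemicals for 24 h. Reporter mRNA was read by RT-PCR, 6-FAM primer extension, HpaI digestion and capillary electrophoresis; gain of signal fitted relative to DMSO.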

[20] = ATG_VDRE_CIS: Attagene CIS-FACTORIAL HepG2 Assay for human Vitamin D Receptor Element (VDRE) (AID 2282968); conditions: HepG2 VDRE cis-reporter transcription, actives raise or lower the signal
Method in brief: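 HepG2 cells transiently transfected with cis-element reporter units, dosed 24 h; reporter mRNA measured by RT-PCR, 6-FAM labeling, HpaI digestion and capillary electrophoresis. Activity fitted bidirectionally against DMSO baseline.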

Measured: AC50

CCC(=O)OCC=Cc1ccccc1
active: [3] 33.1 µM
not listed: [15] | [16] | [17] | [18] | [19] | [20]
inactive: all other assays above

CCCCCCCCCC(=O)OCC
not listed: [11] | [17] | [18] | [19] | [20]
inactive: all other assays above

CCC(C)C1CCCCC1=O (centres undefined)
not listed: [10] | [18] | [19] | [20]
inactive: all other assays above

Cc1ccc(C(C)(C)O)cc1
not listed: [10] | [12] | [14] | [17] | [19] | [20]
inactive: all other assays above

C1CCCNCC1
active: [3] 27.3 µM
not listed: [13] | [15] | [16] | [17] | [19] | [20]
inactive: all other assays above

CCCCCC#CC(=O)OC
active: [3] 20.2 µM
not listed: [10] | [11] | [14] | [17] | [20]
inactive: all other assays above

C[N+](C)(C)CCO
inactive: [1] | [2] | [3] | [4] | [5] | [6] | [7] | [8] | [9] | [10] | [12]

CCC(CC)CO
not listed: [10] | [15] | [17]
inactive: all other assays above

CCCCCCCCOS(=O)(=O)O
active: [4] 31.3 µM | [16] 100 µM
not listed: [11] | [19] | [20]
inactive: all other assays above

c1ccc2c(c1)-c1ccc3ccc4cccc5cc-2c1c3c45
active: [3] 1.02 µM | [5] 0.163 µM | [16] 0.422 µM
not listed: [10] | [13] | [14] | [17] | [19]
inactive: all other assays above

NC(=O)c1cnccn1
not listed: [10] | [12] | [17] | [19]
inactive: all other assays above

OCCN1CCOCC1
active: [16] 67.5 µM
not listed: [11] | [17] | [19] | [20]
inactive: all other assays above

COC(=O)C(C)Oc1ccc(Oc2ncc(C(F)(F)F)cc2Cl)cc1 (centres undefined)
active: [1] 77.7 µM | [3] 14.1 µM | [4] 34.3 µM | [5] 64.6 µM | [20] 42.8 µM
not listed: [12] | [13] | [15] | [17] | [19]
inactive: all other assays above

NCCN1CCNCC1
not listed: [12] | [13] | [14] | [17] | [19] | [20]
inactive: all other assays above

Cc1ccccc1S
active: [2] 60.4 µM | [3] 19.7 µM | [6] 103 µM | [7] 80.3 µM | [8] 41.7 µM | [11] 55.9 µM | [13] 75.5 µM
not listed: [5] | [14] | [17] | [19]
inactive: all other assays above

CC(=O)N(C)C
not listed: [10] | [16] | [18] | [19] | [20]
inactive: all other assays above

CC(=O)OCC=C(C)CCC=C(C)CCC=C(C)C
active: [1] 175 µM | [2] 63.8 µM | [3] 9.61 µM | [6] 162 µM | [10] 100 µM | [11] 148 µM | [12] 100 µM | [16] 9.02 µM | [13] 151 µM
inactive: [4] | [7] | [8] | [9] | [15] | [20] | [18] | [17]

CC(C)Cc1ccc(C(C)C(=O)O)cc1 (centres undefined)
active: [4] 34.4 µM | [16] 36.4 µM
not listed: [11] | [15] | [20]
inactive: all other assays above
